# Screens as filed in PubChem BioAssay.
# NPR1 activator: GC-A (human) enzyme activation. P16066. actives 0.14% (n = 370,000). activation, % at 10 µM. HEK293 GC-A cells, cGMP TR-FRET, EC30 ANP; 0% at EC30 ANP, 100% saturating ANP; in the data active = activation above about 40%
# GC-B act: GC-B (human) receptor activation. HEK293-GC-B cells, CNP EC30, cGMP TR-FRET; 0% at EC30 CNP, 100% saturating CNP. actives 0.11% (n = 370,000). activation, % at 10 µM. P20594. AID 1920062;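 active = activation at 10 µM reaching about 35% in either raw or pattern-adjusted values, limit read from the data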
# Target sequence (P20594 whole entry, looked up): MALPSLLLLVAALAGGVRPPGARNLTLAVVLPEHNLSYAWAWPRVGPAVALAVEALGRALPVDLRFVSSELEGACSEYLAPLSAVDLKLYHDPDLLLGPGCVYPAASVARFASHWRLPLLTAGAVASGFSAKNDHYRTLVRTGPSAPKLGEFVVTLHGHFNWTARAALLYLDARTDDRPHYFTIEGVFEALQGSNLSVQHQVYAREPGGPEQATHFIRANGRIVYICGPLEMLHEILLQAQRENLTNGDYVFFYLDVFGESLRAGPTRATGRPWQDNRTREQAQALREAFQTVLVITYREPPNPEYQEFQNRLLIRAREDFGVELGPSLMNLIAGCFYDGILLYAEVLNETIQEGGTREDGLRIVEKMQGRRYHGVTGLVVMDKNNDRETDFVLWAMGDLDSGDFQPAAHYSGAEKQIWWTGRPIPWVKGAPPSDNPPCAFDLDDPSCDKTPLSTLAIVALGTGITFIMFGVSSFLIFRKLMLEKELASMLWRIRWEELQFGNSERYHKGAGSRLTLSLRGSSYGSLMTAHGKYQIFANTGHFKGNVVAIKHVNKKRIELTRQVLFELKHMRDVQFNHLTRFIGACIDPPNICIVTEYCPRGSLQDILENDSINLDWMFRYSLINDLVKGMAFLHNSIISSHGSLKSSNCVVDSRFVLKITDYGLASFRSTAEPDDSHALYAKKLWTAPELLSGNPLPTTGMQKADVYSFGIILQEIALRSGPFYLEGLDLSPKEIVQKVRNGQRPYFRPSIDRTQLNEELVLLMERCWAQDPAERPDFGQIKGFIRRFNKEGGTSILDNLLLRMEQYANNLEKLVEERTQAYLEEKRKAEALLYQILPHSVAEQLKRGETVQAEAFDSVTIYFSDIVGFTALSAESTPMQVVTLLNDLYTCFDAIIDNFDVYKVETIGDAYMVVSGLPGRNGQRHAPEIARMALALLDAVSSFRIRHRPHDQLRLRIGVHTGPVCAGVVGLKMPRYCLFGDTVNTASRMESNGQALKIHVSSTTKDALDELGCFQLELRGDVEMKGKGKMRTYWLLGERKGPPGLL
# bovine MsrA act: bovine methionine sulfoxide reductase A activation; activation, % at 10.6 µM; purified bovine MsrA, absorbance read-out; actives 0.3% (n = 360,000); in the data active = activation above about 7.5%;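 also: 0% = vehicle and 100% = reference activator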
# MsrA inh: inhibitors of bovine MsrA; actives 0.75% (n = 360,000); inhibition, % at 15.5 µM; AID 651718; purified bovine MsrA, absorbance read-out; in the data active = inhibition above about 4.5%;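 also: 0% = vehicle wells with enzyme and 100% = reference inhibitor wells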
# The depositor's hits bear a star; . = not tested or not shown. Shown are actives, neighbours in structure and some others; about 1.2% of the full set was active somewhere.
SMILES,NPR1 activator,GC-B act,bovine MsrA act,MsrA inh
Cc1ccc(NC(=O)CSc2nnc(-c3ccccc3F)n2-c2ccccc2)c(C)c1,-10.8,-13.0,.,.
COc1ccc(C(=O)/C=C(\Nc2ccc(F)cc2)c2ccc(OC)cc2OC)c(OC)c1,-0.4,-1.6,.,.
COc1ccc(C(=O)N/C(=C\c2ccc3c(c2)OCO3)C(=O)Nc2ccc(C(=O)O)cc2)cc1,-0.2,-1.7,-13.4,4.3
O=C(N/N=C/C(Cl)=C/c1ccc([N+](=O)[O-])cc1)C(=O)Nc1ccc(C(=O)O)cc1,-1.5,2.2,-5.2,1.6
COc1ccc(/C=N/N=C(\N)c2nonc2N)cc1OC,-0.5,-0.1,-2.9,4.6*
COCCCNC(=O)C[C@H]1C[C@@]2(C(=O)OC)C(=C[C@H](COCc3ccccc3)O[C@@H]2C)N(Cc2ccc3c(c2)OCO3)C1=O,-4.2,-1.2,.,-0.5
CCOC(=O)Nc1ccc2c(COC(=O)C(NS(=O)(=O)c3ccc(Cl)cc3)C(C)O)cc(=O)oc2c1 (configuration not stated),0.9,-1.9,-3.1,4.6*
CC(=O)C1=C(O)C=C(c2ccco2)CC1c1ccco1 (configuration not stated),2.1,-0.4,-13.5,4.8*
O=C(Nc1cccc(F)c1)OCCN1CCCC12CCC(c1ccccc1)CC2 (configuration not stated),-7.4,-7.5,.,.
CCCCCCCNC(=O)C1(CC2CC(c3ccc(Cl)cc3)=NO2)CCN(C(=O)C2(C)CC2)CC1 (configuration not stated),.,.,8.5*,.
CCCC(=O)OC12CCCN(C1)/C(=C/c1ccc(C#N)cc1)C2 (configuration not stated),0.4,-2.1,.,.
CCc1ccc2[nH]c(=O)c(CN(Cc3ccc(F)cc3)C(c3nnnn3CCN3CCOCC3)C(C)C)cc2c1 (configuration not stated),.,.,8.6*,.
CC(C)(C)c1ccc(-n2nc(C#N)c(Cl)cc2=O)cc1,68.6*,74.5*,-11.2,1.6
COCCCN1C(=O)[C@H](CC(=O)NCCc2ccccc2OC)[C@]2(C(=O)OC)CCCCC=C12,-1.3,-5.2,.,.
O=C(Oc1oc(-c2ccco2)nc1C=Nc1ccc(Cl)cc1)c1ccco1,44.0*,1.4,-3.3,0.6
O=C(CCl)N1N=C(c2ccco2)CC1c1ccco1 (configuration not stated),2.4,-8.6,-13.8,1.0
CCNC(=O)OC[C@H]1O[C@H](C#Cc2ccc(C(C)(C)C)cc2)C=C[C@H]1OC(C)=O,1.2,16.9,.,1.1
CSc1ccccc1OCc1cc(C(=O)N[C@H]2CCCCNC2=O)no1,62.1*,1.6,-2.2,1.2
O=C1OCCC1Sc1nc2cc(Cl)ccc2s1 (configuration not stated),37.9,54.1*,-12.4,-0.3
CCN(CC)CC(C)(C)C(=O)/C=C/c1ccc(/C=C/C(=O)C(C)(C)CN(CC)CC)cc1,-6.9,0.5,2.3,11.9*
Cn1cccc1/C=C(/C#N)c1ccc(F)cc1,-4.4,-4.1,-4.9,5.6*
COC(=O)C1=C(C)N(C)C(=NCc2ccc3c(c2)OCO3)NC1c1ccc(F)cc1 (configuration not stated),-3.4,2.9,.,0.2
CC(=O)Nc1cc2c(cc1[N+](=O)[O-])OCCO2,-2.3,-5.8,-0.1,4.6*
CN1CC=C(c2ccc(C(F)(F)F)cc2)N(c2ccc(Br)cc2)C1=O,-24.1,-21.9,.,.
CCS(=O)(=O)c1ncc(Cl)c(C(=O)Nc2ccc(S(=O)(=O)N(C)c3ccccc3)cc2)n1,62.0*,40.9*,-12.2,1.3
SMILES,NPR1 activator,GC-B act,bovine MsrA act,MsrA inh
Cc1ccc(/C=N/NC(=O)c2nnn(-c3nonc3N)c2CN(C)C)o1,7.4,3.6,-1.6,2.6
CC(C)(N[C@@H](Cc1ccccc1)C(=O)NCC(c1ccccc1)c1ccccc1)C(=O)NC1CCCCC1,-6.9,-10.3,.,.
O=C(COC(=O)CSc1nnc(-c2ccc(Cl)cc2)o1)NCc1ccc2c(c1)OCO2,63.3*,4.5,-4.2,-0.8
Cc1ccc(Cl)cc1NC(=O)OCCN(C)C(=O)Nc1cc(Cl)ccc1C,-5.9,-9.6,.,-0.2
Oc1ccc(/C=N/Nc2cccc3cccnc23)c(O)c1,-4.5,-12.6,-1.9,3.9
Cc1ccccc1/C=N/NC(=O)c1cccnc1,-3.4,1.5,-8.2,-0.1
CC(=O)C1(C(=O)N2CCOCC2)CC(c2ccccc2C(F)(F)F)=NO1 (configuration not stated),2.2,6.1,.,.
CCN(CC(=O)Nc1ccc([N+](=O)[O-])cc1OC)c1ccccc1,-6.3,-0.8,-3.5,4.8*
CCOc1ccc(C(=O)c2nc3c(n2O)CCCC3)cc1,0.8,-0.8,-12.3,5.0*
CCN(CC)Cc1c(C(=O)N/N=C/c2ccco2)nnn1-c1nonc1N,2.9,0.6,-10.5,2.9
Cc1ccc(S(=O)(=O)NC[C@H]2CN(S(=O)(=O)c3ccc(C)cc3)[C@@H](Cc3ccccc3)CO2)cc1,-4.2,-3.3,.,.
O=C(Oc1cc2oc(=O)cc(-c3ccccc3)c2cc1Cl)C1CCCCC1,6.8,-0.9,-1.7,18.0*
NC(=O)c1c(NC(=O)COC(=O)CSc2nnc(-c3ccc(Cl)cc3)o2)sc2c1CCC2,50.9*,-4.8,0.1,0.0
COc1ccc(S(=O)(=O)N(C)C[C@@H]2Oc3c(NC(=O)Nc4cccc5ccccc45)cccc3C(=O)N([C@@H](C)CO)C[C@H]2C)cc1,-1.9,-1.2,.,.
CC(C)(C)c1ccc(-n2nc(C(N)=O)c(O)cc2=O)cc1,0.1,-0.8,-13.2,-0.4
O=c1c2ccccc2ncn1Cc1ccc2c(c1)OCO2,4.4,6.5,-2.3,0.3
Cc1ccc(Cn2nnc3c2-c2ccccc2S(=O)(=O)N(C)C3)cc1,-2.8,8.0,.,.
Cc1csc(NC(=O)/C=C/c2ccc3c(c2)OCO3)n1,9.0,1.1,-8.7,4.6*
CC(=O)Nc1ccc(S(=O)(=O)Nc2nc3ccccc3nc2N2CCCC2)cc1,-2.9,-2.2,-2.8,1.2
Cc1cc(C(=O)NN=Cc2cccc(O)c2)n[nH]1,-3.0,-1.1,.,.
Cc1cc(S(=O)(=O)c2ccc([N+](=O)[O-])cn2)ccc1Br,19.5,36.6*,2.4,0.6
O=C(Nc1cc(Cl)ccc1Cl)c1ccco1,-0.4,-0.7,6.7,0.6
S=C(c1ccc(-c2cc(Cl)ccc2Cl)o1)N1CCOCC1,17.6,43.4*,-1.1,3.1
Cn1c(=NC(=O)CCS(=O)(=O)c2ccccc2)sc2cc(F)ccc21,61.8*,34.9,-2.5,-1.1
Cc1cccc(C(=O)N[C@H]2CC[C@@]34CCCN3C(=O)CCC[C@H]4[C@H]2C)c1,3.6,0.3,.,.
SMILES,NPR1 activator,GC-B act,bovine MsrA act,MsrA inh
NCCCC(C(=O)O)N(C(=O)OCc1ccccc1)C(=O)OCc1ccccc1 (configuration not stated),0.1,7.5,.,-0.7
COc1ccc(-c2cc(-c3nnc(SCC(=O)Nc4cccc(Cl)c4C)n3N)[nH]n2)cc1,-22.8,-16.7,.,.
CCOc1ccccc1NC(=O)c1cc2c(C)nn(-c3ccccc3)c2s1,1.9,-4.8,.,.
CC(CO)(CO)NC(=O)c1ccc(C#Cc2cccc(F)c2)cn1,17.1,-0.5,.,.
CCN1C(=O)N/C(=C/c2cc(C)n(Cc3ccccc3)c2C)C1=O,5.4,6.1,-7.4,4.6*
O=C(Nc1nc2ncccn2c1-c1ccccc1)c1ccccc1,1.0,-7.9,.,.
COC(=O)[C@]12C[C@H](CC(=O)NCCc3ccccc3OC)C(=O)N(Cc3ccc(Cl)cc3Cl)C1=C[C@H](C(C)C)O[C@@H]2C1CC1,-9.0,-2.2,.,.
Cc1cc(C(=O)N/N=C/c2cccc([N+](=O)[O-])c2O)n[nH]1,0.8,3.2,-1.6,2.1
